Assay results reported in PubChem BioAssay (EPA / NIEHS).
Results filed as inconclusive are left out. Some compounds were tested as several samples or in several runs, with calls that do not always agree. Calls of active or inactive are those of the source. The calls were made as follows: active = hit-call score of the fitted dose curve at least 0.9, where 1 is the maximum; inconclusive = response in the unintended direction; inactive = score below 0.9.

Legend:
[1] = LTEA_HepaRG_LDH_cytotoxicity: Cytotoxicity Assessment in the Life Technologies and Expression Analysis (LTEA) Assay (AID 2283563);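 as to AC50: LDH activity released into spent culture medium as a marker of cell death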
Outline: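 Differentiated HepaRG cells in serum-free induction medium, exposed 48 h in duplicate to 8 half-log concentrations up to 100 uM in 0.5% DMSO. Cytotoxicity from LDH measured in spent medium, fit relative to DMSO.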

[2] = TOX21_p53_BLA_p2_viability: Viability Assessment in the Tox21 HCT-116 p53 Agonism Beta-lactamase Assay, Phase 2 (AID 2283591);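 also: compound exposure lasted 16 h at 37 °C; actives lower the ATP signal meaning cytotoxicity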
Outline: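 HCT116 p53-bla cells, 4000/well, dosed after 5 h plating (217-fold dilution of DMSO stocks) and incubated 16 h at 37C. Viability taken as cellular ATP by CellTiter-Glo luminescence after 30 min RT; signal loss marks cytotoxicity.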

[3] = target: Cellular tumor antigen p53 (Homo sapiens) (UniProt P04637); experiment: TOX21_p53_BLA_p2_ratio: Tox21 HCT-116 p53 Agonism Beta-lactamase Assay, Ratio, Phase 2 (AID 2283592)
Cellular tumor antigen p53 (Homo sapiens), sequence (P04637 whole entry, looked up): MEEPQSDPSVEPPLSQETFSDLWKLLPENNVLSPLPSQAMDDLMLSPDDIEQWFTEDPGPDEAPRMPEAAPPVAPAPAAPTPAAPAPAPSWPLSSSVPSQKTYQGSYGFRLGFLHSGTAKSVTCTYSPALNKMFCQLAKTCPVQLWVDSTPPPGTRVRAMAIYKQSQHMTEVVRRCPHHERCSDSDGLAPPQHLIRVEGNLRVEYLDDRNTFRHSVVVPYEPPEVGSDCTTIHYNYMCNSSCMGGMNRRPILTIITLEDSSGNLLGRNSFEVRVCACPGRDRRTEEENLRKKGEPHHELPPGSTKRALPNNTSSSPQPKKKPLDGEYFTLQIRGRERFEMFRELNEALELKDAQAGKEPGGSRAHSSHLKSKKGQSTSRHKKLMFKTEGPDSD
Outline: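 HCT-116 cells with p53-responsive beta-lactamase reporter, 4000 cells/well, preincubated 5 h, then compound in DMSO (217-fold dilution) for 16 h at 37C. CCF4-AM substrate 2 h at room temperature; 460/530 nm emission ratio fitted upward versus DMSO.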

[4] = TOX21_p53_BLA_p3_viability: Viability Assessment in the Tox21 HCT-116 p53 Agonism Beta-lactamase Assay, Phase 3 (AID 2283593);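 also: cells exposed to compound for 16 h before reading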
Outline: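 HCT116 cells, 4000/well, dosed 5 h after plating by pin transfer (217-fold dilution from DMSO stock) and incubated 16 h at 37C, 5% CO2. Viability read as ATP luminescence with CellTiter-Glo after 30 min at room temperature.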

[5] = target: Cellular tumor antigen p53 (Homo sapiens) (UniProt P04637); experiment: TOX21_p53_BLA_p3_ratio: Tox21 HCT-116 p53 Agonism Beta-lactamase Assay, Ratio, Phase 3 (AID 2283596)
Outline: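 HCT116 p53-bla cells (4000/well) given compound in DMSO (217-fold dilution) after 5 h, incubated 16 h at 37C. CCF4-AM substrate 2 h at room temperature; 460/530 nm emission ratio, gain fitted against DMSO.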

[6] = TOX21_p53_BLA_p4_viability: Viability Assessment in the Tox21 HCT-116 p53 Agonism Beta-lactamase Assay, Phase 4 (AID 2283597);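 also: hits lower the luminescence signal meaning cytotoxicity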
Outline: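 HCT-116 p53-bla cells, 4000/well, dosed after 5 h attachment and incubated 16 h at 37 °C, 5% CO2. Viability from CellTiter-Glo ATP luminescence after 30 min at room temperature, taken after the beta-lactamase read; loss of signal indicates cytotoxicity.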

[7] = target: Cellular tumor antigen p53 (Homo sapiens) (UniProt P04637); experiment: TOX21_p53_BLA_p5_ratio: Tox21 HCT-116 p53 Agonism Beta-lactamase Assay, Ratio, Phase 5 (AID 2283599)
Outline: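 HCT-116 p53-bla cells (4000/well) plated 5 h, dosed with compound (217-fold DMSO dilution) for 16 h at 37 C; CCF4-AM substrate 2 h at room temperature. Activity is the 460/530 nm emission ratio (405 nm excitation), fitted in gain-of-signal direction versus DMSO.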

[8] = TOX21_p53_BLA_p5_viability: Viability Assessment in the Tox21 HCT-116 p53 Agonism Beta-lactamase Assay, Phase 5 (AID 2283600)
Outline: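 HCT-116 p53 beta-lactamase reporter cells, 4000/well, were exposed to compound (pin transfer, 217-fold dilution) for 16 hours at 37C. Cellular ATP was read by CellTiter-Glo luminescence after 30 min at room temperature.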

[9] = target: Cellular tumor antigen p53 (Homo sapiens) (UniProt P04637); experiment: TOX21_p53_BLA_p4_ratio: Tox21 HCT-116 p53 Agonism Beta-lactamase Assay, Ratio, Phase 4 (AID 2283601)
Outline: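 HCT-116 p53 beta-lactamase reporter cells (4000/well) preincubated 5 h, then compound (217-fold dilution of DMSO stock) for 16 h at 37C. CCF4-AM substrate added 2 h at room temperature; 460/530 nm emission ratio fitted upward versus DMSO.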

[10] = Tanguay_ZF_120hpf_MORT_legacy: (Legacy) Oregon State University Tanguay Lab 120 Hour Post-fertilization zebrafish Assay for Mortality (AID 2283633);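 as to AC50: fitted as increase in binary mortality versus DMSO negative control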
Outline: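 Dechorionated Tropical 5D wild-type zebrafish embryos, one per well from 6 hpf, static exposure in 0.64% DMSO at 28C until 120 hpf. Mortality scored as binary by brightfield microscopy at 24 and 120 hpf.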

[11] = Tanguay_ZF_120hpf_YSE_legacy: (Legacy) Oregon State University Tanguay Lab 120 Hour Post-fertilization zebrafish Assay for Yolk Sac Edema (AID 2283634);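 as to AC50: actives raise the incidence of yolk sac edema above the DMSO baseline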
Outline: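 Dechorionated Tropical 5D wild-type zebrafish embryos were exposed statically, one per well, from 6 to 120 hpf at 28C in 0.64% DMSO. Yolk sac edema was scored present/absent by brightfield at 120 hpf, and dead embryos were excluded.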

[12] = Tanguay_ZF_120hpf_AXIS_legacy: (Legacy) Oregon State University Tanguay Lab 120 Hour Post-fertilization zebrafish Assay for Body Axis Malformation (AID 2283635);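 as to AC50: potency for an increased fraction of larvae scored with body axis malformation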
Outline: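 Dechorionated wild-type Tropical 5D zebrafish embryos, one per well, statically exposed from 6 hpf to 120 hpf at 28C in 0.64% DMSO final. Body axis malformation scored present/absent by brightfield microscopy at 120 hpf; dead embryos excluded.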

[13] = Tanguay_ZF_120hpf_EYE_legacy: (Legacy) Oregon State University Tanguay Lab 120 Hour Post-fertilization zebrafish Assay for Eye Malformation (AID 2283636);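 also: binary presence or absence of eye malformation scored by brightfield in 120 hpf larvae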
Outline: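 Dechorionated Tropical 5D zebrafish embryos, one per well from 6 hpf, static exposure to 120 hpf at 28C, 0.64% DMSO. Eye malformation scored present/absent by brightfield; dead embryos not scored.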

[14] = Tanguay_ZF_120hpf_SNOU_legacy: (Legacy) Oregon State University Tanguay Lab 120 Hour Post-fertilization zebrafish Assay for Snout Malformation (AID 2283637)
Outline: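 Dechorionated tropical 5D wild-type zebrafish embryos exposed statically from 6 to 120 hpf at 28C, one per well, in 0.64% DMSO. Snout malformation scored as present/absent by brightfield at 120 hpf; dead embryos not scored.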

[15] = Tanguay_ZF_120hpf_JAW_legacy: (Legacy) Oregon State University Tanguay Lab 120 Hour Post-fertilization zebrafish Assay for Jaw Malformation (AID 2283638)
Outline: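 Dechorionated Tropical 5D wild-type zebrafish embryos, one per well, exposed statically from 6 hpf to 120 hpf at 28C in 0.64% DMSO. Jaw malformation was scored by brightfield microscopy as present or absent. It was not scored in dead embryos.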

[16] = Tanguay_ZF_120hpf_OTIC_legacy: (Legacy) Oregon State University Tanguay Lab 120 Hour Post-fertilization zebrafish Assay for Otic Vesicle Malformation (AID 2283639)
Outline: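 Otic vesicle malformation is read as a yes/no morphology call at 120 hpf. Exposure is static at 28C with 0.64% (vol/vol) DMSO; embryos that die are excluded from non-mortality endpoints.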

[17] = Tanguay_ZF_120hpf_PE_legacy: (Legacy) Oregon State University Tanguay Lab 120 Hour Post-fertilization zebrafish Assay for Pericardial Edema (AID 2283640);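 as to AC50: potency for increased incidence of pericardial edema versus DMSO baseline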
Outline: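 Tropical 5D wild-type zebrafish embryos were statically exposed until 120 hpf at 28C, with 0.64% DMSO final. Pericardial edema was scored by brightfield as present or absent; endpoints were not scored in dead embryos.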

[18] = Tanguay_ZF_120hpf_BRAI_legacy: (Legacy) Oregon State University Tanguay Lab 120 Hour Post-fertilization zebrafish Assay for Brain Malformation (AID 2283641)
Outline: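 Tropical 5D wild-type zebrafish embryos exposed statically until 120 hpf at 28C, 0.64% DMSO final, sealed and dark. Brain malformation scored present/absent by brightfield at 120 hpf; dead embryos excluded. Trimethyltin chloride 5uM positive control.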

[19] = Tanguay_ZF_120hpf_SOMI_legacy: (Legacy) Oregon State University Tanguay Lab 120 Hour Post-fertilization zebrafish Assay for Somite Malformation (AID 2283647)
Outline: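 Dechorionated Tropical 5D wild-type zebrafish embryos, one per well from 6 hpf, statically exposed at 28C to 120 hpf in 0.64% DMSO; somite malformation scored present/absent by brightfield; trimethyltin 5 uM positive control; dead embryos not scored.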

[20] = ATG_XTT_Cytotoxicity: Cytotoxicity Assessment in the Attagene TRANS-FACTORIAL HepG2 Assay (AID 2283584)
Outline: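 HepG2 cells transiently transfected with GAL4-UAS multiple reporter units, dosed 24 h; cytotoxicity read by XTT as loss of signal versus DMSO baseline.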

Measured: AC50

O=C(Nc1ccccc1-c1ccc(Cl)cc1)c1cccnc1Cl
not listed: [20]
inactive: all other assays above

Nc1c(Cl)c(F)nc(OCC(=O)O)c1Cl
not listed: [6] | [9] | [12] | [18] | [20]
inactive: all other assays above

Cn1c(-c2ccccc2)cc(-c2ccccc2)[n+]1C
inactive: [2] | [3] | [4] | [5] | [6] | [7] | [8] | [9] | [10] | [11] | [12] | [13] | [14] | [15] | [16] | [17] | [18] | [19]
active: [1] 66.1 µM | [3] 24.2 µM

CC(C)N1C(=O)N(c2ccccc2)CSC1=NC(C)(C)C
active: [1] 84.1 µM | [2] 84.6 µM | [6] 71.3 µM | [8] 69 µM | [9] 87.2 µM
not listed: [18] | [20]
inactive: all other assays above

OC(c1ccc(Cl)cc1)(c1ccc(Cl)cc1)C(Cl)(Cl)Cl
active: [1] 74.3 µM | [2] 77.9 µM | [4] 38.8 µM | [5] 49.6 µM | [6] 86.7 µM | [7] 89.8 µM | [8] 71 µM
not listed: [11] | [12] | [13] | [19] | [20]
inactive: all other assays above

CO/N=C(/C1=NOCCO1)c1ccccc1Oc1ncnc(Oc2ccccc2Cl)c1F
active: [1] 33 µM | [3] 3.05 µM | [10] 2.4 µM | [12] 5.15 µM | [17] 0.936 µM
not listed: [14] | [16] | [20]
inactive: all other assays above

CCN(CC)C(=O)C(C)Oc1cccc2ccccc12 (stereo not drawn)
active: [11] 55 µM
not listed: [4] | [8]
inactive: all other assays above

C=C(C)CN(CC)c1c([N+](=O)[O-])cc(C(F)(F)F)cc1[N+](=O)[O-]
active: [9] 0.000117 µM
not listed: [6] | [8] | [13]
inactive: all other assays above

Nc1c(Cl)c(Cl)nc(C(=O)O)c1Cl
active: [3] 75.6 µM
not listed: [11] | [12] | [13] | [14] | [19] | [20]
inactive: all other assays above
